Compounds with a hit are over-represented: about 3.6% of the library has one in this group of screens.
AmpC detergent: inhibitors of E. coli AmpC beta-lactamase with detergent; P00811; AmpC hydrolysis of nitrocefin, absorbance 480 nm, 0.01% Triton; Potency, µM (titrated, usually from 114 µM), actives largely listed as inhibitors; 370,000 tested, 0.041% active; AID 485294; also: nearly all actives have a fitted effect of over 25% in size
Target sequence (P00811 whole entry, looked up): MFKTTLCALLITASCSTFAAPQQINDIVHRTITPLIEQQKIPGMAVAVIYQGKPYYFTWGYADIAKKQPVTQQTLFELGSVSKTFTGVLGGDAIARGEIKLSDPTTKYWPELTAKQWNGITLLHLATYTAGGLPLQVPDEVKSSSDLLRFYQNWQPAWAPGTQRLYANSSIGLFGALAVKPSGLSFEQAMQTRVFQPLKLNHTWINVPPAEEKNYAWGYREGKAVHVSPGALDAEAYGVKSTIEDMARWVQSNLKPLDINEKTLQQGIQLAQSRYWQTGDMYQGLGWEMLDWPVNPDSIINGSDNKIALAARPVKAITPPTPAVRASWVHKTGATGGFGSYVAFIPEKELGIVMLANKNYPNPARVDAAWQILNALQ
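AmpC (5.3 nM in the dispensed reagent) in 20 mM phosphate pH 7.0 with 0.01% (detergent screen) or 0.0001% Triton X-100 was preincubated with compounds for 15 min at room temperature. Nitrocefin was then added from an 800 uM solution, and hydrolysis was followed at 480 nm.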
Giardia FBPA inh: inhibitors of Giardia lamblia fructose-1,6-bisphosphate aldolase; A8B2U2; purified Giardia FBPA; Potency, µM (highest dose often 59.6 µM), actives largely listed as inhibitors; 290,000 tested, 0.71% active; also: nearly all actives have a fitted effect of over 55% in size
Target sequence (A8B2U2 whole entry, looked up): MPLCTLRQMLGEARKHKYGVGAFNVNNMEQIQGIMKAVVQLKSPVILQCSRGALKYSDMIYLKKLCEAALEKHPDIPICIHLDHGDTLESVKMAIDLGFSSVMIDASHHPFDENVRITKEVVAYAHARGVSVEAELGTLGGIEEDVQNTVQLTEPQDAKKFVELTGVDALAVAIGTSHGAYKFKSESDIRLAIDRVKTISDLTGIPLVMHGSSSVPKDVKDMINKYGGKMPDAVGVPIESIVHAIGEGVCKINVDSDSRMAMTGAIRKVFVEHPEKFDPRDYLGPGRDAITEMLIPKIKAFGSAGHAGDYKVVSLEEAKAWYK
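Giardia FBPA (40 nM reagent) was preincubated 10 min at RT with compound (up to 57.5 uM final), then substrate plus GAPDH/TPI/NAD/arsenate coupling system with diaphorase/resazurin was added; resorufin fluorescence (525/598 nm) was read after 20 min.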
Sm TGR inh: blocks Schistosoma mansoni thioredoxin glutathione reductase; purified TGR, DTNB reduction, TNB absorbance 405 nm; AID 485364; Potency, µM (doses to about 114 µM), usual class: inhibitors; 360,000 tested, 3% active; Q962Y6; also: nearly all actives have a fitted effect of over 60% in size
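TGR 20 nM + NADPH 100 uM (dispensed conc.), cpd preinc 15 min RT; start with NADPH (500 uM addition) then DTNB (15 mM addition). Kinetic TNB absorbance, 405 nm filter. Four-parameter Hill fit across titration.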
AmpC inh no detg: AmpC beta-lactamase inhibition without detergent. AID 485341. Potency, µM (top dose mostly 57.1 µM), hits mostly inhibitors. 330,000 tested, 0.52% active. AmpC nitrocefin hydrolysis, absorbance 480 nm, 0.0001% Triton; also: nearly all actives have a fitted effect of over 20% in size
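20 mM phosphate pH 7.0 + 0.01% (detergent screen) or 0.0001% Triton X-100; 5.3 nM AmpC reagent; cpd preinc 15 min RT; nitrocefin (800 uM stock) to start; A480 q20 s × 4 min; Activity was normalised to no-enzyme and no-compound control wells.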
Large screens that a line does not name were inactive. Calls follow the shape of the dose curve; as a rule, active = well fitted curve in the direction sought with a large enough effect; inconclusive = small, poorly fitted or top-dose-only effect, or another doubt; inactive = no such curve, though single readings can be large; an effect the other way counts as inactive or inconclusive.

Fc1ccc(CN2CCN(c3ncnc4scc(-c5ccccc5)c34)CC2)cc1	none
c1csc(CNc2nc(-c3ccoc3)nc3ccccc23)c1	none (no result: AmpC detergent, Sm TGR inh, AmpC inh no detg)
Cc1cc(Cl)ccc1OCC(=O)Nc1nc(-c2cccs2)cs1	AmpC inh no detg 18µM
COC(=O)C1C2C=CC3(CN(Cc4ccco4)C(=O)C13)O2 (stereo unspecified)	Sm TGR inh 28µM
Cc1cc(O)c(C(C)C)cc1N=Cc1ccccc1O	Giardia FBPA inh 3.54µM, Sm TGR inh 3.98µM
O=C(NC(=S)N1CCCCC1CO)c1cccs1 (stereo unspecified)	none (no result: AmpC detergent, Giardia FBPA inh, Sm TGR inh)
CN(Cc1ccc(F)cc1)S(=O)(=O)c1nnc(NC(=O)c2ccccc2Cl)s1	none (no result: Giardia FBPA inh, AmpC inh no detg)
O=C(NCC(c1ccco1)S(=O)(=O)c1cccs1)c1ccc(C(F)(F)F)cc1 (stereo unspecified)	Sm TGR inh 4.5µM (no result: Giardia FBPA inh, AmpC inh no detg)
CCOc1ccc2[nH]c(=O)c(CN(CCN3CCCC3)C(=S)Nc3ccccc3OC)cc2c1	none (no result: Sm TGR inh)
Cc1ccc(NC(=O)CSc2nccn2Cc2ccc3c(c2)OCO3)c(C)c1	none (no result: Giardia FBPA inh, AmpC inh no detg)
COc1ccc(NC(=O)C2CCCC2)cc1S(=O)(=O)N1CCOCC1	none (no result: Giardia FBPA inh)
Cc1ccc(OCCNC(=O)/C=C/c2ccco2)cc1C	Sm TGR inh 1.1µM
CCOc1cc(C(=O)NCc2ccc3c(c2)OCO3)cc(OCC)c1OCC	AmpC detergent inconclusive, Sm TGR inh 35µM
CC(/C=C/c1ccco1)=N\NC(=O)COc1ccc(C)c(C)c1	Sm TGR inh 7.1µM
O=C(CN1CCN(c2ccc(Cl)cc2)CC1)c1ccc2c(c1)OCO2	Sm TGR inh inconclusive (no result: Giardia FBPA inh)
COc1ccc(S(=O)(=O)NCCc2cn3cccc(C)c3n2)cc1OC	AmpC detergent inconclusive, AmpC inh no detg 10µM
Cc1[nH]c2ccc(-c3n[nH]c(=S)n3Cc3ccccc3)cc2c1C	AmpC inh no detg 11µM
Cc1oc2ncn(C)c(=O)c2c1C(=O)N1CCN(c2cccc(C(F)(F)F)c2)CC1	none (no result: Giardia FBPA inh, AmpC inh no detg)
Cc1ccc(C)c(S(=O)(=O)N2CCN(c3nc(-c4cccnc4)nc4ccccc34)CC2)c1	none (no result: Giardia FBPA inh)
CCCCOc1ccc2c(c1)/C(=C(\C(Cl)=C(Cl)Cl)[N+](=O)[O-])N2	none
CC(=O)N(C)C1=C(O)c2ccccc2C(=O)C1=O	none (no result: Giardia FBPA inh)
COc1ccc(NC(=O)/C(Cl)=C(/Cl)S(=O)Cc2ccccc2)cn1 (stereo unspecified)	Sm TGR inh 0.32µM
O=[N+]([O-])c1ccc(/C([O-])=C(/C(=S)NCc2ccco2)[n+]2ccccc2)cc1	Giardia FBPA inh inconclusive, Sm TGR inh 22.4µM
O=C1C(Cl)=C(N2CCCCCC2)C(=O)N1c1ccc(Cl)cc1	none
CC(C)(C)c1ccc(C(=O)Nc2ccc(C=C(C#N)C#N)cc2)cc1	Sm TGR inh 3.16µM
Cc1csc2nc(COC(=O)CNC(=O)c3ccc(F)cc3)cc(=O)n12	none (no result: Giardia FBPA inh, AmpC inh no detg)
O=C(CC1C(=O)NCCN1Cc1ccoc1)NCCc1ccc(Cl)cc1 (stereo unspecified)	Sm TGR inh inconclusive
C/C(CC(=O)Nc1ccc(N(C)C)cc1)=N\NC(=O)c1cnccn1	AmpC detergent inconclusive, Sm TGR inh 35µM
Cc1ccccc1N1C(=O)CC(N2CCC(C(N)=O)CC2)C1=O (stereo unspecified)	AmpC detergent inconclusive, Sm TGR inh 22µM
Cc1ccc(N2C(=O)N(CC(=O)Nc3cccc(Cl)c3)C(=O)C2C)cc1 (stereo unspecified)	AmpC detergent inconclusive (no result: Giardia FBPA inh)
O=C(O)c1ccccc1C(=O)Nc1n[nH]c(=S)s1	Giardia FBPA inh 10µM, Sm TGR inh inconclusive
COC(=O)C(=Cc1ccc(-c2ccsc2C(=O)OC)o1)C(=O)OC	none
O=C(CSc1ncnc2c1oc1ccccc12)NCc1ccco1	Sm TGR inh 28µM
CC(C)(C)c1cc(C(c2cccnc2)N2CCN(CCO)CC2)cc(C(C)(C)C)c1O (stereo unspecified)	AmpC detergent inconclusive, Sm TGR inh 0.45µM
CC(C)(O)C1Cc2cc(/C=C/C(=O)O)c(O)cc2O1 (stereo unspecified)	Sm TGR inh 0.22µM
COc1ccccc1CNC(=O)CN1C(=O)NC2(CCOc3ccccc32)C1=O (stereo unspecified)	none (no result: AmpC detergent, Giardia FBPA inh, Sm TGR inh)
CN1CCN(c2ncc3nc(CCc4ccccc4)c(=O)n(CCC#N)c3n2)CC1	none (no result: AmpC detergent, Sm TGR inh, AmpC inh no detg)
CC(C)CN1CCC(Oc2cccc(C(=O)NCCc3ccccc3)c2)CC1	AmpC detergent inconclusive
OCCN1CCN(CC(O)COc2ccc3ccccc3c2)CC1 (stereo unspecified)	none
CC(C)(C)OC(=O)C[C@@H]1C/C=C\C[C@@H](CC(=O)NCCO)C(=O)N2CCC[C@H]2COC1=O	none (no result: AmpC detergent, Giardia FBPA inh, Sm TGR inh)
Cc1ccc(S(=O)(=O)CCC(=O)NCc2ccc(Cl)cc2)cc1	none
CCOC(=O)c1ccc(NC(=O)c2ccccc2)cc1	AmpC detergent inconclusive, AmpC inh no detg 10µM
COc1cccc(C(=O)NCCS(=O)(=O)NCc2ccc3c(c2)OCO3)c1	AmpC detergent inconclusive, AmpC inh no detg 35µM (no result: Giardia FBPA inh)
Cn1c(=O)c(C(=O)COC(=O)c2cc(-c3ccco3)nc3ccccc23)c(N)n(Cc2ccccc2)c1=O	Sm TGR inh 3.2µM
Cc1nn(C(C)C)c(C)c1CN1CCC(C(=O)Nc2cccc(-c3cccc(F)c3)c2)CC1	none
COc1ccc2nc(SCC(=O)Nc3c(C)cccc3C)[nH]c2c1	none
O=C(COC(=O)c1ccc(NS(=O)(=O)c2cccs2)cc1)Nc1nc2c(F)c(F)c(F)cc2s1	AmpC inh no detg 20µM
COc1cc(/C=N/NC(=O)c2cc(-c3ccco3)nc3ccccc23)cc(OC)c1O	Sm TGR inh 45µM
Fc1ccc(CSc2ccc(-c3ccco3)nn2)cc1	Sm TGR inh 44.7µM
N#Cc1cnn(-c2ccccc2)c1NC(=O)c1ccccc1F	AmpC detergent inconclusive, Sm TGR inh inconclusive (no result: Giardia FBPA inh)
COc1ccc(N2CC(C(=O)Nc3nnc(SCC(=O)N4CCOCC4)s3)CC2=O)cc1 (stereo unspecified)	AmpC detergent inconclusive (no result: Giardia FBPA inh)
CC1[C@H]2Cc3ccc(O)cc3[C@]1(C)CCN2CCc1ccccc1 (stereo partly specified)	none (no result: AmpC detergent, Giardia FBPA inh, Sm TGR inh)
CCN(C(=O)C(C)Cl)c1ccccc1 (stereo unspecified)	none
Cc1cc(NC(=O)COC(=O)c2cc([N+](=O)[O-])ccc2N2CCOCC2)ccc1Br	AmpC detergent inconclusive, AmpC inh no detg 32µM (no result: Giardia FBPA inh)
C=CCN(C(=O)CNC(=O)c1cccs1)C(C(=O)NC(C)(C)C)c1ccccc1 (stereo unspecified)	none (no result: Sm TGR inh)
COC1=CC(=O)C=C(OC)C1=O	Giardia FBPA inh 7.1µM (no result: AmpC detergent, Sm TGR inh, AmpC inh no detg)
CC(=O)N(C1=C(N)C(=O)c2ccccc2C1=O)C(C)C	Giardia FBPA inh inconclusive, Sm TGR inh 7.1µM
CCc1cc2c(=O)n(Cc3ccco3)c(SCC(=O)NC3CCS(=O)(=O)C3)nc2s1 (stereo unspecified)	Sm TGR inh 16µM
CCC(=O)N1CCc2cc(Br)cc(S(=O)(=O)N3CCCCC3CC)c21 (stereo unspecified)	none
COc1ccc(C2C(C(=O)Nc3cc(C)on3)c3ccccc3C(=O)N2C)cc1 (stereo unspecified)	none
CCCCCCCCOc1ccc(C2CC(=O)NC2=O)cc1 (stereo unspecified)	Sm TGR inh 100µM
CCc1c(C)sc(NC(NC(C)=O)(C(=O)OC)C(F)(F)F)c1C#N (stereo unspecified)	Sm TGR inh 50µM
Cc1cc(C)c(NC(=O)CSc2nc3c(c(=O)n2C)SC(C)C3)c(C)c1 (stereo unspecified)	AmpC inh no detg 3.2µM
CS(=O)(=O)c1nc(-c2ccc(F)cc2)cc(C(F)(F)F)n1	none (no result: Sm TGR inh)
